Inconclusive results are not listed. Activity calls are given as the source filed them. Unless noted, calls follow the shape of the dose curve; as a rule, active = well fitted curve in the direction sought with a large enough effect in the repeat runs; inconclusive = weak or mixed curves; inactive = no such curve, though single readings can be large; an effect the other way counts as inactive or inconclusive.
Assays:
[1] = qHTS assay for small molecules that induce genotoxicity in human embryonic kidney cells expressing luciferase-tagged ATAD5 (AID 651632); also: nearly all actives have a fitted effect of over 15% in size; also: potency is read from the fitted curve at half-maximal effect
In short: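 Luminescent reporter readout, HEK293T ATAD5-luc line: 16 hr drug exposure (37C, 5% CO2) followed by Amplite, 30 min RT.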

[2] = qHTS assay for small molecule agonists of the p53 signaling pathway - cell viability (AID 651633; calls by dose curve; also: nearly all actives have a fitted effect of over 30% in size; also: potency is read from the fitted curve at half-maximal effect)
In short: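 p53RE-bla cells, seeded at 4,000 per well and rested 5 h at 37 C/5% CO2, received compounds in DMSO for 16 h at 37 C. CellTiter-Glo was then added, and luminescence was read after 30 min at room temperature to gauge cytotoxicity.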

[3] = qHTS assay for small molecules that induce genotoxicity in human embryonic kidney cells expressing luciferase-tagged ATAD5 - cell viability (AID 651634; calls by dose curve; also: nearly all actives have a fitted effect of over 25% in size; also: potency is read from the fitted curve at half-maximal effect)
In short: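 Viability read: CellTiter-Fluor fluorescence, 30 min at 37C. Cells: HEK293T, luciferase-tagged ATAD5. Exposure: 15.5 hr, 37C, 5% CO2, compound or DMSO vehicle.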

[4] = qHTS assay for small molecule disruptors of the mitochondrial membrane potential - cell viability (AID 720634; calls by dose curve; also: nearly all actives have a fitted effect of over 20% in size; also: potency is read from the fitted curve at half-maximal effect)
In short: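 HepG2, 1 hr compound, 37 C. ATP luminescence via CellTiter-Glo, 30 min RT, same well as m-MPI.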

[5] = qHTS assay to test for compound auto fluorescence at 590 nm (red) in HepG2 cells (AID 720674)
In short: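 Rose Bengal sodium served as the red fluorophore standard. HepG2 monolayers (overnight attachment, MEM with 10% FBS) were exposed to test compounds for 1 hr at 37 C and read at Ex 540/Em 590 nm.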

[6] = qHTS assay to test for compound auto fluorescence at 535 nm (green) in HepG2 cells (AID 720675)
[7] = qHTS assay to test for compound auto fluorescence at 460 nm (blue) in HEK293 cells (AID 720678)
In short: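 Intrinsic compound fluorescence is recorded in live HEK293 cultures after overnight incubation at 37C, 5% CO2, using excitation 405 nm and emission 460 nm. Values are referenced to triamterene.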

[8] = qHTS assay to test for compound auto fluorescence at 590 nm (red) in HEK293 cells (AID 720679)
In short: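 Red autofluorescence, HEK293 cells: 2,000 cells/well; attach 4-5 hr 37C; add 23 nL cpd or DMSO; incubate o/n 37C 5% CO2; read Ex540/Em590; Rose Bengal sodium reference.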

[9] = qHTS assay to test for compound auto fluorescence at 535 nm (green) in HEK293 cells (AID 720680)
[10] = qHTS assay to test for compound auto fluorescence at 460 nm (blue) in HEK293 cell free culture (AID 720681)
In short: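 Test compounds were pinned into cell-free culture medium (DMEM with 10% FBS) and fluorescence was read directly at Ex/Em 405/460 nm. Signals were expressed as fluorescence equivalents of triamterene, with DMSO vehicle as control.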

[11] = qHTS assay to test for compound auto fluorescence at 535 nm (green) in HEK293 cell free culture (AID 720682)
In short: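 Green-label autofluorescence (485 nm excitation, 535 nm emission) measured on compound added to cell-free culture medium (DMEM, 10% FBS). Output is expressed relative to fluorescein.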

[12] = qHTS assay to test for compound auto fluorescence at 590 nm (red) in HEK293 cell free culture (AID 720683)
In short: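 Tox21 10K library compounds were pinned into cell-free DMEM with 10% FBS and fluorescence was read at excitation 540 nm. Activity is expressed as Rose Bengal sodium equivalency.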

[13] = qHTS assay to test for compound auto fluorescence at 590 nm (red) in HepG2 cell free culture (AID 720684)
In short: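 Measured in medium alone (MEM containing 10% FBS) following pintool addition of compound; emission at 590 nm with 540 nm excitation, referenced to Rose Bengal sodium.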

[14] = qHTS assay to test for compound auto fluorescence at 535 nm (green) in HepG2 cell free culture (AID 720686)
[15] = qHTS assay to test for compound auto fluorescence at 460 nm (blue) in HepG2 cells (AID 720687)
In short: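 Cells (2,000/well in MEM with 10% FBS) attached overnight at 37 C, then were exposed to compound or DMSO for 1 hr at 37 C, 5% CO2. Fluorescence read at Ex/Em 405/460 nm, expressed as triamterene-equivalent signal.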

[16] = qHTS assay to test for compound auto fluorescence at 460 nm (blue) in HepG2 cell free culture (AID 720685)
In short: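 Compound (23 nL) or DMSO pinned into cell-free MEM with 10% FBS; blue fluorescence read at 405/460 nm excitation/emission, expressed as auto-fluorescence equivalency to triamterene.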

[17] = target: Glucocorticoid receptor (Homo sapiens) (UniProt P04150); test: qHTS assay to identify small molecule agonists of the glucocorticoid receptor (GR) signaling pathway (AID 720691; active = well fitted activation curve with a large enough effect in the signal ratio in the repeat runs, not every such curve was filed as active; the % refers to the signal ratio)
Chain of Glucocorticoid receptor (Homo sapiens) (P04150 whole entry, looked up): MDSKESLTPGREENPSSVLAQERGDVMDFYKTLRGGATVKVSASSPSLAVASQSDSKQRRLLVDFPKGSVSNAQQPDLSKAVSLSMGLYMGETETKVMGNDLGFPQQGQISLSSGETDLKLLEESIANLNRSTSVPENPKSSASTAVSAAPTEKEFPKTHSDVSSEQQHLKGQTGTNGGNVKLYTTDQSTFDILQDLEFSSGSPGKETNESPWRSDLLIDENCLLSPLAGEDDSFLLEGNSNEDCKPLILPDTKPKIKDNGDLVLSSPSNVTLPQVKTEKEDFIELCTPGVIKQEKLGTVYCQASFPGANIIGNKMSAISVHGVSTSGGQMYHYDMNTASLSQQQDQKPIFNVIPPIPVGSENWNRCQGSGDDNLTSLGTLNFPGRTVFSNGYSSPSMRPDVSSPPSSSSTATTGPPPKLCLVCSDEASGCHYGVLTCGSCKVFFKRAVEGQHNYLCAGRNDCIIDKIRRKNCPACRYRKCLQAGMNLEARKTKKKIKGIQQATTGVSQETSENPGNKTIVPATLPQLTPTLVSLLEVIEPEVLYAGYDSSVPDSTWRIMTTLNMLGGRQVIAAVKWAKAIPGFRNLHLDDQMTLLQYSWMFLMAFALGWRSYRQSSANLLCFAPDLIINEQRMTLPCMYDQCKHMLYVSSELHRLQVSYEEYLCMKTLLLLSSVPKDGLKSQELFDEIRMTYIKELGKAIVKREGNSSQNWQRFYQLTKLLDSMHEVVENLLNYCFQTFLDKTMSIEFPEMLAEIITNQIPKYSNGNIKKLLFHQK
In short: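 qHTS in GR-bla HeLa cells: 4 h settling at 37 C/5% CO2, 18 h compound incubation at 37 C, 2 h LiveBLAzer B/G FRET substrate at room temperature, fluorescence intensity measured.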

[18] = target: Glucocorticoid receptor (Homo sapiens) (UniProt P04150); test: qHTS assay to identify small molecule antagonists of the glucocorticoid receptor (GR) signaling pathway (AID 720692; active = well fitted inhibition curve with a large enough effect in the signal ratio in the repeat runs, not every such curve was filed as active; the % refers to the signal ratio; also: potency is read from the fitted curve at half-maximal effect)
In short: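 Inhibition of glucocorticoid signalling is measured in HeLa cells with a GRE-controlled beta-lactamase reporter; cells are co-treated with compound and 5 nM dexamethasone (final) for 18 h before FRET substrate readout.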

[19] = qHTS assay for small molecule disruptors of the mitochondrial membrane potential (AID 720635); also: potency is read from the fitted curve at half-maximal effect
In short: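 HepG2 cells (2,000/well) attached overnight at 37C, then took compound for 1 hr at 37C, 5% CO2. Mito-MPS dye was added for 30 min; fluorescence was read at 490/535 nm (monomers) and 540/590 nm (aggregates).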

Measured: Potency

Clc1sc(Cl)c(Cl)c1Cl
not listed: [16] | [17] | [18] | [19]
inactive: all other assays above

CC(C)(C)c1csc(-c2cc3cc(OCc4ccccc4CC(=O)O)ccc3o2)n1
active: [2] 15.4 µM | [3] 24.3 µM | [4] 61.1 µM
not listed: [14] | [17] | [18] | [19]
inactive: all other assays above

CCCCCCCCCCOC(=O)c1ccccc1C(=O)OCCCCCCCC
not listed: [8] | [18] | [19]
inactive: all other assays above

CCCCCCCCCCC[C@@H](C[C@@H]1OC(=O)[C@H]1CCCCCC)OC(=O)[C@H](CC(C)C)NC=O
not listed: [13] | [18] | [19]
inactive: all other assays above

COC(C)=O
not listed: [15] | [19]
inactive: all other assays above

[Cu+]
not listed: [8] | [15] | [17] | [18] | [19]
inactive: all other assays above

C=CC(=O)OCCOC(=O)C=C
active: [1] 21.7 µM | [3] 61.1 µM
not listed: [13] | [18] | [19]
inactive: all other assays above

COc1ccc(-c2coc3cc(O)ccc3c2=O)cc1
active: [1] 1.72 µM
not listed: [16] | [18] | [19]
inactive: all other assays above

O=C(O)c1ccc2cc(C(=O)O)ccc2c1
not listed: [15] | [19]
inactive: all other assays above

Nc1ccc(Oc2ccc(Cl)cc2)cc1
active: [18] 24 µM
not listed: [14] | [16] | [17] | [19]
inactive: all other assays above

S=C([S-])NCCNC(=S)[S-].S=C([S-])NCCNC(=S)[S-].[Mn+2].[Zn+2]
not listed: [16] | [18] | [19]
inactive: all other assays above

Cc1cc(-c2ccc(N=Nc3cc(S(=O)(=O)O)c4ccccc4c3N)c(C)c2)ccc1N=Nc1cc(S(=O)(=O)O)c2ccccc2c1N
active: [19] 12.3 µM
not listed: [2] | [14] | [18]
inactive: all other assays above

COC(=O)C1=C(C)NC(C)=C(C(=O)OCCN2CCN(C(c3ccccc3)c3ccccc3)CC2)C1c1cccc([N+](=O)[O-])c1 (centres undefined)
active: [3] 11.9 µM | [19] 10.6 µM
not listed: [2] | [4] | [15] | [16] | [18]
inactive: all other assays above

CCCNCCC
not listed: [1] | [8] | [13]
inactive: all other assays above
